Measurements as given in the supplement of paper PMC10338343.
± gives the standard deviation.

System: MILI (PIWIL2) piRISC loaded with L1MC piRNA (26 nt);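 also: 1 nM active piRISC with 0.1 nM target library at 33 °C single turnover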
Assay: pre-steady-state target cleavage rate (min^-1); guide: L1MC piRNA 5'p-UAACUAAAUACUAUGCAAGCUGUAGG; higher = faster piRNA-guided slicing of the target
Conditions: auxiliary factor: none (no GTSF1)
Method in brief: (§1)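 Three pooled Cleave-'n-Seq trials supplied the data, with k3 capped at 0.0001 min^-1. In each, […] transcribed, DNA-blocked target RNA library and 1 nM active affinity-purified piRISC with one synthetic guide reacted in HEPES–potassium acetate buffer at 33 °C for 0–8 or 0–960 min, with or without 500 nM GTSF1 partner protein. Uncleaved targets were sequenced and normalised to depth and to weakly complementary targets. A burst-and-steady-state fit provided the pre-steady-state cleavage rate.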

Sequence	pre-steady-state target cleavage rate
UCCUGGAUGAGUUUGCAUAGUAUUUAGUUA	0.0059 ± 0.0028
UCCUGGUAGAGCUUGCAUAGUAUUUUGUUA	0.00365 ± 0.003
UCCUGGAUGUGCUUUCAUAGUAUUUAGUUA	0.00919 ± 0.0024
UCCUCCUACAGCUUGCAUAGUAUUUAGUAA	0.00585 ± 0.0026
UCCUGGAUCAGCUUGCAUAGUAUUUCGUUA	0.00354 ± 0.0024
UCCUGGUGCAGCUUGCAUAGUAUUUAGUUA	0.0103 ± 0.0029
UCCUGGAACAGCUUGCAUAGUAUUUAGGUUA	0.00413 ± 0.0032
UCCUGGUACAGUUUGCAUAGUAUUUAGUUA	0.0161 ± 0.005
UCCUGGAACAGCUUGCAUAGUAGUUUAGUUA	0.00337 ± 0.0031
UCCUGGAACAGCUUGCAUAGUAUGUAGUUA	0.00343 ± 0.003
UCCUCCUACAGCUUGCUUAGUAUAUAGUUA	0.00356 ± 0.0021
UCCUGGAUGUGCUUCAUAGUAUUUAGUUA	0.00455 ± 0.002
UCCUGGAUGUCGAACCAUAGUAUUUAGUCA	< 0.0001
UCCUGGAACAGCUUGCAUAGUAUUUAGUCA	0.00732 ± 0.0022
UCCUGGUACAGCUUGCAUAGUAAUUAGUUA	0.00595 ± 0.0029
UCCUCCUACAGCUUGGUAAGUAUUUAGUUA	0.00498 ± 0.0018
UCCUGGAUGAGCUAGCAUUGUAUUUAGUUA	0.00446 ± 0.0025
UCCUGCUACAGCUUGCAUAGUUUUUAGUUA	0.00327 ± 0.0022

System: EfPiwi piRISC loaded with L1MC piRNA (26 nt)
Assay: pre-steady-state target cleavage rate (min^-1); auxiliary factor: 500 nM Ephydatia muelleri Gtsf1; guide: L1MC piRNA 5'p-UAACUAAAUACUAUGCAAGCUGUAGG; MIWI and MILI are mouse PIWI proteins and EfPiwi is from a freshwater sponge; tags in brackets are library labels; higher = faster piRNA-guided slicing of the target
Conditions: not given
Method in brief: as §1

Sequence	pre-steady-state target cleavage rate
UCCUGCUACAGCUUGCAUAGUAUUUAAUUA	0.00612 ± 0.0025
UCCUGCUACAGCUAGCAUAGUAUUUAGAAA	0.00418 ± 0.0021
UCCUGGAACAGCUUGCAUAGUAUUUAGUA	0.00384 ± 0.0024
UCCUGGAUCAGCUAGCAUAGUAUUUAGAAA	0.0036 ± 0.0022
UCCUCCUACAGCUUGCAAACUAUUUAGUUA	0.00937 ± 0.0039
UCCUGGAUGAGUUUGCAUAGUAUUUAGUUA	0.0219 ± 0.006
UCCUGGUAGAGCUUGCAUAGUAUUUUGUUA	0.00292 ± 0.0029
UCCUCCUACAGCUUGCAUAGUAUAAAGAAA	0.00289 ± 0.0018
UCCUGCUACAGCUUGCAUACGUAUUUAGUUA	0.00225 ± 0.0022
UCCUCCUACAGCAUGCAUAGUAUUUACAAA	0.00397 ± 0.0026
UCCUGGAUGUGCUUUCAUAGUAUUUAGUUA	0.0041 ± 0.0024
UCCUGCUACAGCUUGGAUAGAAUUUAGUUA	0.0053 ± 0.0018
UCCUCCUACAGCUUGCAUAGUAUUUAGUAA	0.0113 ± 0.005
UCCUGCUACAGCUAGCAUAGUAUUUUGUUA	0.0057 ± 0.0021
UCCUCCUACAGCUUGCAUAGUAUUUAGUGUA	0.00735 ± 0.0033
UCCUCCUACAGCUUGCAUAGUAUUUACAUA	0.00441 ± 0.0028
UCCUCCUACAGCUUGCAUAGUAUUUUGUAA	0.0056 ± 0.003
UCCUGGAUCAGCUUGCAUAGUAUUUCGUUA	0.00263 ± 0.002
UCCUGGUGCAGCUUGCAUAGUAUUUAGUUA	0.0864 ± 0.018
UCCUGGAACAGCUUGCAUAGUAUUUAGGUUA	0.00305 ± 0.0027

Sequence	pre-steady-state target cleavage rate
UCCUCGUACAGCUUGCAUAGUAUUUAGAAA	0.00711 ± 0.0033
UCCUGGUACAGUUUGCAUAGUAUUUAGUUA	0.00421 ± 0.0025
UCCUCCUACAGCUUGCAUAGUAUUUAUUA	0.00539 ± 0.0031
UCCUGGAACAGCUUGCAUAGUAGUUUAGUUA	0.0047 ± 0.0024
UCCUGCUACAGCUUGCUUAGUAUUUUGUUA	0.0127 ± 0.004
UCCUCCUACAGCUUGCAUUGUAUUUACAAA	0.00314 ± 0.003
UCCUGGAUGAGCUUGCAUAGAAUUUAGUAA	0.00272 ± 0.0027
UCCUGGAACAGCUUGCAUAGUAUGUAGUUA	0.00302 ± 0.0021
UCCUCCUACAGCUUGCUUAGUAUAUAGUUA	0.0127 ± 0.0069
UCCUGGAACAGCUUGCAUAGUAUAUAGAAA	0.00685 ± 0.0044
UCCUCCUACAGGUUGCAUAGUAUUUACAAA	0.00321 ± 0.0024
UCCUGGAUGUGCUUCAUAGUAUUUAGUUA	0.00929 ± 0.0056
UCCUGGAUGUCGAACCAUAGUAUUUAGUCA	< 0.0001
UCCUGGAACAGCUUGCUUAGUAUUUAGUAA	0.00393 ± 0.0022
UCCUGGAACAGCUUGCAUAGUAUUUAGUCA	0.0042 ± 0.0024
UCCUGGUACAGCUUGCAUAGUAAUUAGUUA	0.00654 ± 0.0025
UCCUCCUACAGCUUGGUAAGUAUUUAGUUA	0.00379 ± 0.0034
UCCUGGAUGAGCUAGCAUUGUAUUUAGUUA	0.00519 ± 0.0032
UCCUGCUACAGCUUGCAUAGUUUUUAGUUA	0.00538 ± 0.0021
UCCUCCUACAGCUUGCAUAGUUUUUAGAUA	0.00341 ± 0.0022
